# HT1080NT lethal = kills 2HG-producing HT-1080-NT fibrosarcoma cells | HT-1080-NT fibrosarcoma viability, CellTiter-Glo ATP luminescence, 48 h | Potency, µM (top dose mostly 46.1 µM), inactives show top-dose activity, negative = less viability, most hits filed as cytotoxic | 360,000 tested, 1.6% active;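 further: NT is the 2HG producing partner of a matched IDH1 knockdown line; 0% = DMSO-treated cells and -100% = media-only wells without cells; nearly all actives have a fitted effect of over 55% in size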
#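 Luminescent CellTiter-Glo readout after 48 hours of compound exposure at 37 degrees C defined viability of HT-1080-NT cells. Activity was normalized to DMSO wells and cell-free media wells; concentration-response curves were fitted and assigned curve classes.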
# MCF10A rereplic = induces DNA re-replication in MCF 10a normal breast cells; MCF 10A DNA re-replication, Hoechst nuclear intensity, 48 h; Potency, µM (highest dose often 46.1 µM), for inactives: top-dose activity, positive = re-replication, usual class: activators; 350,000 tested, 2.9% active; AID 624296; further: % of control where 0% means no effect; nearly all actives have a fitted effect of over 50% in size
# HT1080 IDH1KD tx = kills HT-1080 cells with IDH1 knockdown; Potency, µM (series often up to 46.1 µM), inactives show at the highest dose activity, negative = toxicity, actives largely listed as cytotoxic; AID 686971; 360,000 tested, 2% active; HT-1080 IDH1 knockdown viability, ATP luminescence, 48 h;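 further: 0% = DMSO wells and -100% = cell-free medium wells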
#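 % activity derives from luminescence (CellTiter-Glo), normalised to DMSO and no-cell wells. HT-1080-IDH1KD cells, 750/well, had 48 h compound exposure at 37 °C.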
# KB-V1 MDR tox = KB-V1 MDR subline cytotoxicity; KB-V1 MDR cells viability, CellTiter-Glo, 72 h; Potency, µM (highest dose often 46.1 µM), hits mostly cytotoxic; 400,000 tested, 3.4% active; AID 1347076; further: on the % scale 0 is the no-effect control and ±100 the full control effect; nearly all actives have a fitted effect of over 60% in size
#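 Cytotoxicity via CellTiter-Glo luminescence after 72 h compound exposure at 37 degrees C. Cells: drug-selected KB-V1 line, DMEM phenol-red free plus 10% FBS. Compounds tested at multiple concentrations; normalized data fitted to concentration-effect curves.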
# KB-3-1 tox = KB-3-1 parental cell cytotoxicity; KB-3-1 viability, CellTiter-Glo ATP luminescence, 72 h; Potency, µM (top dose mostly 46.1 µM), usual class: cytotoxic; 400,000 tested, 1.4% active; further: on the % scale 0 is the no-effect control and ±100 the full control effect; nearly all actives have a fitted effect of over 60% in size
#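 KB-3-1 parental drug-naive adenocarcinoma cells in DMEM/10% FBS, incubated 72 h at 37 C with pin-transferred compounds across a concentration series. Viability by CellTiter-Glo luminescence; concentration-response curves fitted after normalization.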
# SW480 rerep = inducers of DNA re-replication in SW480 colon cancer cells; SW480 DNA re-replication, Hoechst DNA content imaging, 48 h; Potency, µM (top dose mostly 46.1 µM), for inactives: top-dose re-replication activation, usual class: activators; 340,000 tested, 1.8% active; further: % of control where 0% means no effect; nearly all actives have a fitted effect of over 55% in size
#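 Hoechst fluorescence of nuclei (405 nm excitation, 500-530 nm emission) measured by plate-scanning imager after 48 hr compound exposure at 37 C; re-replication scored as increased number of nuclei with elevated intensity.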
# The depositor's hits bear a star; i = inactive; ? = inconclusive; . = no result given; ! = repeats disagree; [ ] = dose if it differs, or a comment. This is a sample that favours compounds with a hit; in the whole collection about 7.9% have one here. The call rests on the fitted dose curve; in most records, active means well fitted curve in the direction sought with a large enough effect; inconclusive means small, poorly fitted or top-dose-only effect, or another doubt; inactive means no such curve, though single readings can be large; an effect the other way counts as inactive or inconclusive. Potency means the concentration at half of the fitted maximal effect.
SMILES,HT1080NT lethal,MCF10A rereplic,HT1080 IDH1KD tx,KB-V1 MDR tox,KB-3-1 tox,SW480 rerep
O=C(CN1C(=O)c2cccc3cccc(c23)C1=O)N1CCOCC1,2.3%,-0.7%,8.5%,i,i,-1.0%
C=CCOC(=O)C(C#N)c1nc2ccccc2nc1N1CCCC1 (stereo not given),1.0%,-4.8%,0.5%,i,i,-7.0%
O=C(CC1Nc2ccccc2NC1=O)NC1CCCCC1 (stereo not given),-2.1%,0.9%,7.8%,?,i,-6.7%
Cc1ccccc1NC(=S)N=Nc1c(O)n(C)c2ccc(S(=O)(=O)N3CCOCC3)cc12,?,1.2%,20.6µM*,?,?,?
Cc1ccc2c(c1)N(CC(=O)N1CCCCC1)C(=O)CO2,3.7%,3.0%,6.8%,?,?,0.9%
COc1ccccc1/C=C/C(=O)OCC(=O)Nc1cc(C(F)(F)F)ccc1N1CCOCC1,?,?,?,?,?,9.2µM*
CCCNC(=O)c1ccc2c(c1)N=C(CCC)c1ccccc1S2,.,.,.,i,0.731µM*,.
O=S1(=O)C=CC(Nc2cccc(Cl)c2)C1 (stereo not given),10µM*,9.2%,?,i,i,28.4%
C#CCOCCOCCOCCNc1nc(N2CCN(C(=O)CCCCCCCCCCNC(=O)Cn3cc(C[C@@H](C)O)nn3)CC2)nc(N2CCN(C(=O)CCCCCCCCCCNC(=O)[C@@H](CCC(=O)O)n3cc(CCCCCN)nn3)CC2)n1,-5.7%,-2.4%,-9.2%,i,i,-6.2%
COc1ccc(NC(=O)CSc2nc3ccccc3nc2N2CCCCC2)cc1,-2.5%,?,-13.7%,i,i,6.2%
CC(Sc1nc2ccccc2s1)C(=O)NC1CCCc2ccccc21 (stereo not given),-3.4%,?,-1.4%,20.6µM*,i,-3.0%
Cc1ccc(Cl)cc1N1CCN(C(=O)CN2C(=O)COc3ccc(S(=O)(=O)N4CCC(C)CC4)cc32)CC1,.,.,.,?,i,.
COc1ccc(O)c(CN2CCN(CCCc3ccccc3)C(CCO)C2)c1 (stereo not given),-8.7%,0.231µM*,-0.4%,i,i,-6.3%
Cc1ccccc1OCC(=O)N/N=C/c1cccc(Oc2ccc([N+](=O)[O-])cc2[N+](=O)[O-])c1,-3.2%,19.3%,-20.7%,?,?,?
COc1ccc(CN=CC2=C(O)CNC2=O)cc1OC,12.5%,-3.0%,12.4%,?,i,-1.1%
O=C(Nc1cccc(-n2cccn2)c1)C1CCCN(Cc2cc3ccccc3[nH]2)C1 (stereo not given),?,20.6µM*,?,i,i,?
Cc1ncc([N+](=O)[O-])n1CC(=O)Nc1ccccc1,8.1%,3.5%,7.9%,i,i,0.8%
CCCOc1ccc(N2C(=O)CC(NCCNc3ccc([N+](=O)[O-])cn3)C2=O)cc1 (stereo not given),-0.9%,0.2%,-6.9%,i,i,-5.5%
CC/C(=C\c1oc2cc3ccccc3cc2[n+]1CC)Nc1ccccc1,-28.6%,23.1µM*,?,20.6µM*,i,18.4µM*
CCC(C(=O)NCCc1ccccc1)n1nc(C)n2c(cc3sccc32)c1=O (stereo not given),.,.,.,i,i,.
C=CCn1c(O)c(N=NC(=S)Nc2ccccc2F)c2cc(S(=O)(=O)N3CCOCC3)ccc21,?,7.7%,?,?,?,13.1%
Cc1nc2ccccn2c1C(=O)NNS(=O)(=O)c1ccc(Cl)cc1,-1.8%,7.3%,-2.3%,i,i,-2.7%
Cc1ccc2oc(C(=O)Nc3cccc(Cl)c3)cc(=O)c2c1,.,.,.,i,i,.
CC(=O)C(C(C)=O)C1(O)C(=O)c2ccccc2C1=O,-12.3%,?,1.2%,i,i,0.4%
CCN1CCN(c2cc(C)c3cc(NC(=S)N4CC(C)CC(C)C4)ccc3n2)CC1 (stereo not given),?,?,16.4µM*,i,i,?
SMILES,HT1080NT lethal,MCF10A rereplic,HT1080 IDH1KD tx,KB-V1 MDR tox,KB-3-1 tox,SW480 rerep
CCOCCCNC(=O)c1ccc2c(c1)N=C(CC)c1cc(Br)ccc1S2,?,?,0.092µM*,0.517µM*,1.03µM*,1.84µM*
O=C(NCc1ccc(F)cc1)C(=O)NCC1CCCN1S(=O)(=O)c1ccccc1 (stereo not given),-4.5%,7.7%,-15.9%,?,i,-0.8%
CCCCOc1ccccc1NC(=O)Cn1c(-c2cncs2)nc2ccccc21,.,.,.,i,i,.
Nc1ccc2c(C(F)(F)F)cc(C(F)(F)F)nc2n1,0.6%,?,-0.2%,?,i,?
COCCN(C(=O)COC(=O)c1ccccc1Oc1ccccc1)c1c(N)n(Cc2ccccc2)c(=O)[nH]c1=O,-1.6%,0.3%,-0.6%,i,?,20.6µM*
Cc1ccc2nc3c(cc(C(=O)NC4CCCC4)c(=N)n3C3CCCCC3)c(=O)n2c1,11.9%,?,4.4%,?,?,?
Cn1cc([N+](=O)[O-])c(C(=O)Nc2ccn(Cc3c(F)c(F)cc(F)c3F)n2)n1,7.08µM*,?,6.31µM*,?,i,?
CCN(CC)C(=O)c1ccc(-c2nnc(Nc3ccc(O)cc3)c3ccccc23)cc1,11.1%,-3.4%,9.7%,i,i,-2.1%
OC[C@H]1O[C@@H](c2nc(-c3ccc(C4OCCO4)cc3)no2)[C@H](O)[C@@H]1O,26.3%,.,4.2%,i,i,.
CCOC(=O)C1CCCN(C(=O)CN2C(=O)C(CC)Oc3ccc(C)cc32)C1 (stereo not given),3.1%,-1.2%,13.9%[9.24 µM],i,i,1.7%
Cc1[nH]c2ccccc2c1C(=O)C(=O)N1CC=C(c2ccccc2)CC1,?,?,20.6µM*,?,?,?
CC(C)(C)n1nc(-c2ccc(Cl)cc2)c2c(N)ncnc21,-19.8%,?,?,20.6µM*,?,0.3%[9.22 µM]
COc1cccc(/C=N/NC(=O)Cn2nc(C)c([N+](=O)[O-])c2C)c1O,?,11.3%,18.4µM*,?,?,?
C=C1/C(=C\C=C2/CCC[C@]3(C)[C@@H]([C@H](C)CCCC(C)(C)O)CC[C@@H]23)C[C@@H](O)C[C@@H]1O,.,21.1µM*,.,.,.,1.5%
N#C/C(=C\c1cn(CCOc2ccccc2)c2ccccc12)C(=O)NCC1CCCO1 (stereo not given),-1.8%,18.9%,-16.2%,6.51µM*,i,?
CC1Cc2ccccc2N1C(=O)c1ccc(N2CCCC2)c([N+](=O)[O-])c1 (stereo not given),-18.2%,?,-18.6%,i,i,?
CCSCCOC(=O)C1=C(C)NC(=O)NC1c1ccccc1 (stereo not given),-2.4%,3.5%,-2.9%,?,i,-11.5%
CC(C)CC(=O)Nc1ccc(C(=O)NNC(=S)NC(=O)C2CCCCC2)cc1,7.94µM*,-4.9%,?,10.3µM*,i,0.2%
COc1ccc(-c2cn(-c3ccc(C)c(Cl)c3)c(=S)[nH]2)cc1OC,-9.8%,12.7%,-15.6%,i,16.4µM*,-0.9%
O=C(CCl)N1CCN(S(=O)(=O)c2ccc3c(c2)OCCCO3)CC1,-8.6%[9.24 µM],4.11µM*,?,i,?,?
Cc1ccc(NN2C(=O)C=C(c3ccccc3)C2=O)cc1,23.1µM*,8.2µM*,16.4µM*,i,i,8.2µM*
c1ccc(-c2cn(-c3ccccc3)c3ncnc(N4CCCCC4)c23)cc1,?,16.4µM*,?,i,i,22.1%
CC1(C(=O)NCC2CC2)Cc2c(-c3ccc4c(c3)OCO4)ccnc2O1 (stereo not given),?,.,?,?,14.6µM*,.

# Compound activity: PubChem BioAssay, National Center for Advancing Translational Sciences (NCATS)
